In all, about 300,000 compounds went through this assay and about 5,200 (1.7%) were called active. The entries come from a sample that favours actives as a whole. Unmarked numbers belong to inactive results.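 Rule for the calls: active = mean replicate activation of at least 50% with a set share of replicates each reaching 50%; inconclusive = only one of those two conditions met; inactive = mean below 50% and too few replicates reaching it.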
assay: HSF-1 response element luciferase induction – NIH3T3-HGL cells, MG132 stress, luminescence, single point, primary screen (AID 504408); settings: NIH3T3-HGL HSF-1 luciferase reporter, MG132, 8 h; at 9 µM; active compounds read high; 100% = twice DMSO control signal;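 note: 0% = median of the neutral control wells and 100% = twice that signal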

Structure (SMILES)	activation
CSc1ccc(/C=N\NC(=O)COc2ccc(Cl)cc2Br)cc1	0.476%
O=C(OCc1ccc(-c2ccccc2)cc1)c1cccc(O)c1	6.99%
Cc1ccc(-n2ncc3c(=O)[nH]cnc32)c(C)c1	-3.73%
CC(=O)c1c(C)[nH]c(C(=O)N2CCN(S(=O)(=O)c3ccc(F)c(F)c3)CC2)c1C	0.878%
COc1cc2c(cc1OC)C(C)N(S(=O)(=O)c1cnc(Cl)c(Cl)c1)CC2 (configuration not stated)	227% (active)
Cc1cc(Oc2ccc(Cl)cc2)nc(SCC(=O)c2ccccc2)n1	2.82%
Cc1ccc(S(=O)(=O)c2nnn3c2nc(N2CCN(c4ccccn4)CC2)c2ccccc23)cc1	30.6%
O=C(Nc1ccccc1-c1nc2ccccc2[nH]c1=O)c1cccs1	-0.37%
CCOc1ccc(N=C2SC(C(=O)O)CC(=O)N2C)cc1 (configuration not stated)	-0.001%
CC(=O)N1CCN(C(=O)c2cc(-c3ccc(Cl)s3)nc3ccccc23)CC1	18.1%
Cc1ccc(N/C=C/C(=O)c2ccccc2)cc1C	77.8% (active)
Cn1c(CCN2CCCC2)nc2cc(NS(=O)(=O)c3ccccc3)ccc21	-1.14%
Cc1noc(NS(=O)(=O)c2ccc(N/C=C/C(=O)c3ccccc3)cc2)c1C	-20.4%
CN(CC(=O)Nc1cccc(F)c1)C(=O)C1CC(=O)N(CCc2ccccc2)C1 (configuration not stated)	-1.17%
N#C/C(=C(/O)COC(=O)COc1ccc(Cl)cc1)c1nc2ccccc2[nH]1	25.2%
Cc1ccc2cc(C)c(N3CCN(c4ccc(F)cc4)CC3)nc2c1	5.08%
COc1ccc(N2CCN(C(=O)CCNC(=O)c3ccc(Br)cc3)CC2)cc1	6.12%
O=C(Nc1ncccc1O)c1ccc(C(=O)c2ccccc2)cc1	-2.58%
Cn1c2ccccc2c(=O)c2c(=O)n(Cc3ccco3)c(COc3ccccc3)nc21	17.1%

Structure (SMILES)	activation
CCOc1ncccc1C(=O)NNC(=O)c1cccc(S(=O)(=O)Nc2ccccc2OC)c1	-1.67%
O=C1CCCN2N=C(SCC(=O)Nc3ccc(Br)cc3)SC2=N1	112% (active)
CCOC(=O)C/C(C)=N\Nc1ccc([N+](=O)[O-])cc1[N+](=O)[O-]	1.63%
O=C(COc1ccc(Cl)cc1)Nc1ccccc1CO	3.44%
Cc1ccc(-n2nc3ccc(NC(=O)/C=C/c4ccco4)cc3n2)cc1C	21.6%
COC(=O)c1ccc(NS(=O)(=O)c2cc3c4c(c2)C(C)C(=O)N4CCC3)cc1 (configuration not stated)	21.6%
COc1ccc(-c2cc(C(=O)NCCCn3ccnc3)no2)cc1	-2.3%
O=C(CSc1nc2nccnc2c(=O)n1Cc1cccs1)Nc1ccccc1F	77.1% (active)
CCOc1ccc(CCNC(=O)COC(=O)c2ccc(F)c(S(=O)(=O)N3CCOCC3)c2)cc1OCC	-9.54%
Cc1nn2cc(-c3ccc(Cl)cc3)cnc2c1Br	58.7% (active)
CC[C@@]12C(=O)N(c3ccccc3)C(=O)N1[C@H](c1ccc(Br)cc1)[C@@H]1C(=O)N(C(C)(C)C)C(=O)[C@@H]12	-15%
O=S(=O)(c1ccccc1)N1CCC(c2ccccc2)CC1	-26.8%
NS(=O)(=O)c1ccc(CCNC(=O)CN2C(=O)c3ccccc3S2(=O)=O)cc1	-4.15%
COc1ccc(CCc2nc(-c3cccs3)no2)cc1	65% (active)
COc1ccc(S(=O)(=O)NCC(c2ccco2)N2CCOCC2)cc1 (configuration not stated)	-18.5%
CC1CCN(C2=NC(=O)/C(=C/c3ccc(O)cc3)S2)CC1	8.53%
O=C(Nc1cc(S(=O)(=O)N2CCOCC2)ccc1OCC(F)(F)F)c1ccc(N2CCCC2=O)cc1	-1.99%
O=C(/C=C/c1ccc(Cl)cc1)Nc1ccc(Br)cn1	6.81%
COc1ccccc1C(=O)NCCC(=O)NN1C(=O)NC2(CCCCC2)C1=O	-5.35%

Structure (SMILES)	activation
CS(=O)(=O)N(CC(=O)N1CCc2ccccc2C1)c1ccc(Br)cc1	-4.09%
CN(c1ccccc1)S(=O)(=O)c1ccc(Cl)c(C(=O)NCCc2c[nH]c3ccccc23)c1	-1.41%
Cc1csc(NC(=S)Nc2cccc(Cl)c2)n1	58.4% (active)
CCNc1nc(-c2cc3ccccc3o2)cs1	25.2%
CCCCn1c(N)c(N(CC(C)C)C(=O)c2ccc(Br)o2)c(=O)[nH]c1=O	-5.41%
Cc1ccccc1NC(=O)C1CCCN(C(=O)NCc2ccccc2)C1 (configuration not stated)	66.9% (active)
COc1ccccc1NC(=O)Nc1nc(CC(=O)Nc2ccccc2F)cs1	23.4%
COc1cc2c(cc1OC)C(Cc1cc(OC)c(OC)cc1[N+](=O)[O-])=NCC2	-5.53%
COc1ccc(-c2c3c(=O)n(C)c(=O)n(C)c3cn2NC(C)=O)cc1	-5.15%
CN1CCN(S(=O)(=O)c2ccc(Nc3ccc(F)cc3)nc2)CC1	-7%
CCN(C(=O)COC(=O)C1CCN(S(=O)(=O)c2ccc(C)c(C)c2)CC1)C1CCS(=O)(=O)C1 (configuration not stated)	1.03%
CCOC(=O)c1ccc(NC(=S)N2CCCC2)cc1	17.9%
O=C(O)c1cc(Cl)c(Cl)cc1C(=O)Nc1cccc2ncccc12	56.4% (active)
CC12CCC(=O)N1C(C(=O)NCCN1C(=O)S/C(=C\c3ccccc3F)C1=O)CS2 (configuration not stated)	3.07%
O=C(Nc1ncccc1O)c1ccc(S(=O)(=O)N2CCCC2)cc1	2.49%
COc1ccc(-c2cc(C(F)(F)F)nc(S(C)(=O)=O)n2)cc1OC	236% (active)
COc1ccc(NC(=O)CN(C)C(=O)CC2CCCCC2)cc1	0.174%
CN(Cc1ccccc1F)C(=O)C(Cc1ccccc1)NC(=O)c1ccccc1 (configuration not stated)	-0.838%
COc1ccc2[nH]cc(/C=C(/C#N)S(=O)(=O)c3ccccc3)c2c1	0.918%

Source: PubChem BioAssay AID504408 (Broad Institute, 2011)
